The text below walks through data of PubChem BioAssay (EPA / NIEHS).

Assay [1] addresses human Vascular Endothelial Growth Factor Receptor 2 (VEGFR2), KDR (gene 3791) (UniProt P35968). Put plainly: NVS_ENZ_hVEGFR2: NovaScreen (NVS) Enzymatic Assay for human Vascular Endothelial Growth Factor Receptor 2 (VEGFR2) (AID 2283230). The essentials:
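Cell-free recombinant VEGFR2 kinase, fluorescent substrate with electrophoretic mobility-shift separation; read 1 h after dosing. Screened at 25 uM in duplicate, hits to concentration-response up to 50 uM; loss-of-signal versus DMSO.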

Assay [2] addresses rabbit Imidazoline 2 Central (I2C), CKB (gene 100009085) (UniProt P00567). Put plainly: NVS_ENZ_rabI2C: NovaScreen (NVS) Enzymatic Assay for rabbit Imidazoline 2 Central (I2C) (AID 2283228). The essentials: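 Rabbit brain membranes, cell-free; readout by filter-based scintillation counting 1.5 hours after dosing, loss of signal vs DMSO. Initial duplicate test at 25 uM, then concentration-response with 50 uM top concentration.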

For assay [3], the target named is sheep Cyclooxygenase-2 (Cox2), PTGS2 (gene 443460) (UniProt P79208). Put plainly: NVS_ENZ_oCOX2: NovaScreen (NVS) Enzymatic Assay for sheep Cyclooxygenase-2 (Cox2) (AID 2283231). Summed up: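 Compounds were first run at 25 uM in duplicate against tissue-extracted ovine COX-2; those passing a preset inhibition threshold went to singleton concentration-response testing with a 50 uM maximum. Read-out: absorbance at 0.66 hour.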
sheep Cyclooxygenase-2 (Cox2), PTGS2 (gene 443460), sequence (P79208 whole entry, looked up): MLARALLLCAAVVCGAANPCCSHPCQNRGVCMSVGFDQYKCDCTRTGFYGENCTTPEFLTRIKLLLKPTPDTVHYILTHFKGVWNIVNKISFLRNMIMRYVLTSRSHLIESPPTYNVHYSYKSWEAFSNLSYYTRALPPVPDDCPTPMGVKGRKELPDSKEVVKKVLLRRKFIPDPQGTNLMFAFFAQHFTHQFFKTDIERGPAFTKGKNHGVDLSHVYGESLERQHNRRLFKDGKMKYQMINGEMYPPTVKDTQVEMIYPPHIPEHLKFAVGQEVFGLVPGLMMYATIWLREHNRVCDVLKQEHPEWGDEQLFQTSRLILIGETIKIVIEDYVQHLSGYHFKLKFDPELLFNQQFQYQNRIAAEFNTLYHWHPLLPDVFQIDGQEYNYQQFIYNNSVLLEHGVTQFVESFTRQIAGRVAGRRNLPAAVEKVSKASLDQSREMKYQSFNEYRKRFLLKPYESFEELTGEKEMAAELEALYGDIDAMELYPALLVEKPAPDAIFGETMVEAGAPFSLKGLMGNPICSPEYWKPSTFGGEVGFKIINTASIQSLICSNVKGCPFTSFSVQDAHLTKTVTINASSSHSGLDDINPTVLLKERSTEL

Assay [4] addresses human Vascular Endothelial Growth Factor Receptor 3 (VEGFR3), FLT4 (gene 2324) (UniProt P35916). Put plainly: NVS_ENZ_hVEGFR3: NovaScreen (NVS) Enzymatic Assay for human Vascular Endothelial Growth Factor Receptor 3 (VEGFR3) (AID 2283229). Summed up: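 Cell-free recombinant VEGFR3 kinase reaction with fluorescent substrate, read 1 h after dosing by electrophoretic mobility shift separation of substrate and product. Single-concentration duplicate screen at 25 uM, then concentration-response up to 50 uM; loss of activity versus DMSO.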

Assay [5] has as its system bovine Angiotensin II Receptor Type 2 (AT2), gene 407157. Put plainly: NVS_GPCR_bAT2: NovaScreen (NVS) G Protein-Coupled Receptor Assay for bovine Angiotensin II Receptor Type 2 (AT2) (AID 2283240). Summed up: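 Radioligand displacement on bovine cerebellar membranes, 1 hour incubation, filter-based scintillation counting; loss of signal vs DMSO. Duplicate single-point screen at 25 uM, then concentration-response to 50 uM maximum.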

For assay [6], the target named is rat Catechol-O-Methyl Transferase (COMT), Comt (gene 24267) (UniProt P22734). Put plainly: NVS_ENZ_rCOMT: NovaScreen (NVS) Enzymatic Assay for rat Catechol-O-Methyl Transferase (COMT) (AID 2283235). The essentials: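 Cell-free enzyme activity with protein extracted from rat dorsal striatum, measured by HPLC with absorbance detection. Compounds screened at 25 uM in duplicate; actives then run in concentration-response up to 50 uM, loss of signal versus DMSO.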
rat Catechol-O-Methyl Transferase (COMT), Comt (gene 24267), sequence (P22734 whole entry, looked up): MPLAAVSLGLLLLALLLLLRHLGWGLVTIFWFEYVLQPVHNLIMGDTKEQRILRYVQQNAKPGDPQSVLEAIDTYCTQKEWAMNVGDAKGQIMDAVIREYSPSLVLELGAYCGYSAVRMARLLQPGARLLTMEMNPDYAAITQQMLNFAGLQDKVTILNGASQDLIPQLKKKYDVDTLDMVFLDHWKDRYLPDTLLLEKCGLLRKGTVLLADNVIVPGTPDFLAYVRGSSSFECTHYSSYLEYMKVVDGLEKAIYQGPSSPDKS

Assay [7] deals with sheep Cyclooxygenase-1 (Cox1), PTGS1 (gene 443551) (UniProt P05979). Put plainly: NVS_ENZ_oCOX1: NovaScreen (NVS) Enzymatic Assay for sheep Cyclooxygenase-1 (Cox1) (AID 2283239).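 Also: actives reduce cyclooxygenase activity so potencies are for inhibitors.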 Summed up:
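Ovine seminal vesicle extract; absorbance (colorimetric) enzyme read-out at 0.66 h post-dose. Primary: single conc 25 uM, duplicate. Follow-up: concentration series on actives. Activity = signal loss vs DMSO baseline.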

For assay [8], the target named is bovine Dopamine Receptor (DR), Non-selective Binding, DRD1 (gene 281125) (UniProt Q95136). Put plainly: NVS_GPCR_bDR_NonSelective: NovaScreen (NVS) G Protein-Coupled Receptor Assay for bovine Dopamine Receptor (DR), Non-selective Binding (AID 2283241). Summed up: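 Bovine striatal membranes; radioligand displacement read by filtration and scintillation counting 1 h after dosing, loss of signal vs DMSO. Screened in duplicate at 25 uM, then concentration-response for hits.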

Assay [9] has as its target Adenosine receptor A1 (Bos taurus) (UniProt P28190). Put plainly: NVS_GPCR_bAdoR_NonSelective: NovaScreen (NVS) G Protein-Coupled Receptor Assay for bovine Adenosine Receptor (AdoR), Non-selective Binding (AID 2283244). How it is done:
NVS_GPCR_bAdoR_NonSelective is a biochemical, single-readout assay that uses extracted gene-proteins from Bovine striatal membranes in a tissue-based cell-free assay. Measurements were taken 1 hour after chemical dosing in a 96-well plate.NVS_GPCR_bAdoR_NonSelective is one of one assay component(s) measured or calculated from the NVS_GPCR_bAdoR_NonSelective assay. It is designed to make measurements of radioligand binding, a form of binding reporter, as detected with scintillation counting signals by Filter-based radiodetection technology.Data from the assay component NVS_GPCR_bAdoR_NonSelective was analyzed into 1 assay endpoint. This assay endpoint, NVS_GPCR_bAdoR_NonSelective, was analyzed in the positive analysis fitting direction relative to DMSO as the negative control and baseline of activity. Using a type of binding reporter, loss-of-signal activity can be used to understand changes in the binding as they relate to the gene ADORA1. Furthermore, this assay endpoint can be referred to as a primary readout, because the performed assay has only produced 1 assay endpoint. To generalize the intended target to other relatable targets, this assay endpoint is annotated to the gpcr intended target family, where the subfamily is rhodopsin-like receptor.
Binding assays used specific radioligands (tritiated, iodinated) with non-radioactive competitive displacement ligands in agonist or antagonist protocols (as indicated) and various reference compounds and inhibitors to titrate specific binding to receptors and transporters. Most enzyme assays (CYPs, kinases, phosphatases, proteases, HDACs) used recombinant protein and specific substrates (fluorescence mostly, some colorimetric and radioactive) and inhibitors, followed by a biochemical separation of substrate and product. All assays for the biochemical HTS were initially run in duplicate at a single concentration (10 uM for CYP450 assays and 25 uM for all others). […]

The target of assay [10] is rat Constitutive Nitric Oxide Synthase (CNOS), Nos1 (gene 24598) (UniProt P29476). Put plainly: NVS_ENZ_rCNOS: NovaScreen (NVS) Enzymatic Assay for rat Constitutive Nitric Oxide Synthase (CNOS) (AID 2283236). Summed up: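 Enzyme activity in rat brain membrane preparation, read 1 h after dosing by filter-based radiometric scintillation counting. Primary screen in duplicate at 25 uM; actives (e.g., ≥30% inhibition) then run in concentration-response up to 50 uM.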
rat Constitutive Nitric Oxide Synthase (CNOS), Nos1 (gene 24598), sequence (P29476 whole entry, looked up): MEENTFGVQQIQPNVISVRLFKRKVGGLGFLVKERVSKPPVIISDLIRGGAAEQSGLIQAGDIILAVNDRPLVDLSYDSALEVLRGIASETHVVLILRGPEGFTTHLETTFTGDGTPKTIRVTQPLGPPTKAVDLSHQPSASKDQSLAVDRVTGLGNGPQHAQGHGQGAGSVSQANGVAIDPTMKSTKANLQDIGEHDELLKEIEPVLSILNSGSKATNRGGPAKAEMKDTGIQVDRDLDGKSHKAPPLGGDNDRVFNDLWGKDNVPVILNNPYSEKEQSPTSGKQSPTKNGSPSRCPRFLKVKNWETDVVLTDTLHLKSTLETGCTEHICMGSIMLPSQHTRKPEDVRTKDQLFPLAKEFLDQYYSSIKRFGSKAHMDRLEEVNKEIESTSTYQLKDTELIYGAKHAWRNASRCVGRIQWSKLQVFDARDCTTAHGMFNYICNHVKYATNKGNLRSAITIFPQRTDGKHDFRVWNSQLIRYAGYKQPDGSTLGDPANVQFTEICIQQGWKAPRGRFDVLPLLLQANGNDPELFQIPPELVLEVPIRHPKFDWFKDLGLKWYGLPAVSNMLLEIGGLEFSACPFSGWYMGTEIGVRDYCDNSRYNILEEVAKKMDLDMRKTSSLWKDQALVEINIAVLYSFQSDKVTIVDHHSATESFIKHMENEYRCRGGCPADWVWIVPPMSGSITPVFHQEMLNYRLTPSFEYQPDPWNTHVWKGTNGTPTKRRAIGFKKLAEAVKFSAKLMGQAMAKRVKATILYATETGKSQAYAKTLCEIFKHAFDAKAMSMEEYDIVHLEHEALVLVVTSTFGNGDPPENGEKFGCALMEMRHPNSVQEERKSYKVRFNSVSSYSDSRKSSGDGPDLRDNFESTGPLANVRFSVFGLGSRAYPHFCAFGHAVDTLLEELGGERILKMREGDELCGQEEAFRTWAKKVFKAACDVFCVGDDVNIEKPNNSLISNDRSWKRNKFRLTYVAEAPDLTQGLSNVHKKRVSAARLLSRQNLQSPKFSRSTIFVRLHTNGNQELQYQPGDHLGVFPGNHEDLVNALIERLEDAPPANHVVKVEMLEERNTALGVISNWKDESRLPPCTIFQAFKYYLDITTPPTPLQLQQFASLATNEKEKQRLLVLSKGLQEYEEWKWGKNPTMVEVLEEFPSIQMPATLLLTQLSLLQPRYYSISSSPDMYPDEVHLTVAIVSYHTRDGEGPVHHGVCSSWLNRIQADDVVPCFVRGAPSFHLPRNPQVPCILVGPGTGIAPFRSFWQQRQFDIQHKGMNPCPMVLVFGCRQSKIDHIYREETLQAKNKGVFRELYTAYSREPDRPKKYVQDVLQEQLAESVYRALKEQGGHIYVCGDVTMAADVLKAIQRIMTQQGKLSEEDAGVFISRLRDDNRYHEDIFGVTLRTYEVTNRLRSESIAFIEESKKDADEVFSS

Results filed as inconclusive are left out. Activity calls are given as the source filed them. The calls were made as follows: active = hit-call score of the fitted dose curve at least 0.9, where 1 is the maximum; inconclusive = response in the unintended direction; inactive = score below 0.9.

Adenosine receptor A1 (Bos taurus), sequence (P28190 whole entry, looked up): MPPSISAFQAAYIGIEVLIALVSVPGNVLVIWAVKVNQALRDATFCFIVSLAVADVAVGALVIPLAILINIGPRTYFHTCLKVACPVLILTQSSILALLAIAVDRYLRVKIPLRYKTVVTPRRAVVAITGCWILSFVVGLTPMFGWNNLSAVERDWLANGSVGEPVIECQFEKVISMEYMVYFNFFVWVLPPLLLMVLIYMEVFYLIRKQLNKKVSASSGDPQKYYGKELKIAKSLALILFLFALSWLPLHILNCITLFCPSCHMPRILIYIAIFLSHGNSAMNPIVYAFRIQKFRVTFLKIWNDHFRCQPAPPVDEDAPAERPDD
sheep Cyclooxygenase-1 (Cox1), PTGS1 (gene 443551), sequence (P05979 whole entry, looked up): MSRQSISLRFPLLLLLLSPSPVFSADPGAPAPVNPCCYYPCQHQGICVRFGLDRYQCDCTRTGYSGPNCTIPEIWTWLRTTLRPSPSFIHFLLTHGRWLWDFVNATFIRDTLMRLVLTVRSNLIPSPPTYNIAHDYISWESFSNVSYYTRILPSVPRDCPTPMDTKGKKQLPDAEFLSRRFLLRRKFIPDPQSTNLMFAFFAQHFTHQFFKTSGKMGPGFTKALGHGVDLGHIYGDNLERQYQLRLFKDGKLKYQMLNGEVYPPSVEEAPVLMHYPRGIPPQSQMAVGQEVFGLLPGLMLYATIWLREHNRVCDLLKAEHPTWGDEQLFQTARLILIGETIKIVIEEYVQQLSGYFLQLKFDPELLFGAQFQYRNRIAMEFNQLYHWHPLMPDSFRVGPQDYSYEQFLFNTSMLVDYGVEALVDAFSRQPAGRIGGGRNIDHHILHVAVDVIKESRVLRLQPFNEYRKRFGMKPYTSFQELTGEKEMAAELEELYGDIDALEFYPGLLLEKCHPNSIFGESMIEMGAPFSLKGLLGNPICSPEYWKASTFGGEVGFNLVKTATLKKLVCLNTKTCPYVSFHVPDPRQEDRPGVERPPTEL
human Vascular Endothelial Growth Factor Receptor 3 (VEGFR3), FLT4 (gene 2324), sequence (P35916 whole entry, looked up): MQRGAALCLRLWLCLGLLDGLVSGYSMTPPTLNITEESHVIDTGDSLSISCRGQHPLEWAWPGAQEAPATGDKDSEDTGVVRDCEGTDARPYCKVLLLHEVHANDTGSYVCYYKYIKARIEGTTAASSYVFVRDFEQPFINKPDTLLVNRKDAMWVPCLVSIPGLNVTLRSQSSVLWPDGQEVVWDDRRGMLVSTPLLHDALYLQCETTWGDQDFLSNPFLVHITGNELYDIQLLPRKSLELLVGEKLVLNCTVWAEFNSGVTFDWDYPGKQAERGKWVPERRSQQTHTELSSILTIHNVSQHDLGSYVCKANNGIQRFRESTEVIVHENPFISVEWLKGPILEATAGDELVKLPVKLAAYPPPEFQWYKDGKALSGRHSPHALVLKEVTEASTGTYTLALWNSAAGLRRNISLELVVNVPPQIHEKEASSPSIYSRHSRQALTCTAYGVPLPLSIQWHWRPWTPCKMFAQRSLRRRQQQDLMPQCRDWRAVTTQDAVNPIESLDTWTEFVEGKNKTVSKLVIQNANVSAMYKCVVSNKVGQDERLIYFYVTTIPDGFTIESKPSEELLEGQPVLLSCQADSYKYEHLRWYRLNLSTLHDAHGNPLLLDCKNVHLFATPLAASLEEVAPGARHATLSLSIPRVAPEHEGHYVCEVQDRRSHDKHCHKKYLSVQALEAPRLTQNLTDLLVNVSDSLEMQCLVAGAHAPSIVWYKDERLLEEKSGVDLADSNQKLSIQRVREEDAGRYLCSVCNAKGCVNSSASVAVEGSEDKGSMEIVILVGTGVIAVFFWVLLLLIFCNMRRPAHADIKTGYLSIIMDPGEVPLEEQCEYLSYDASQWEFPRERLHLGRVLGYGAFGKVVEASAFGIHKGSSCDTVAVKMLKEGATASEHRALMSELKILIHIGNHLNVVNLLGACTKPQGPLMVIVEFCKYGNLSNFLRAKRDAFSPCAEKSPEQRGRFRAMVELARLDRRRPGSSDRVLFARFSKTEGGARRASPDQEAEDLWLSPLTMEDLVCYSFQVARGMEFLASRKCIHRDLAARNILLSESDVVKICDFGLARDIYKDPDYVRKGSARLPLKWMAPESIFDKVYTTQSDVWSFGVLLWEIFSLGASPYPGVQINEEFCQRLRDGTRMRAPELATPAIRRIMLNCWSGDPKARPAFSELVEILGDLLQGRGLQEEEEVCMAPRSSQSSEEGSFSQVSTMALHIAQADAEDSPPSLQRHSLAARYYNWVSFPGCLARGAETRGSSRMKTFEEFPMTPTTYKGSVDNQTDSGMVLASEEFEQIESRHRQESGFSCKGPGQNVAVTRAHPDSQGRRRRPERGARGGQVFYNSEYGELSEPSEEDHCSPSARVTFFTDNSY
rabbit Imidazoline 2 Central (I2C), CKB (gene 100009085), sequence (P00567 whole entry, looked up): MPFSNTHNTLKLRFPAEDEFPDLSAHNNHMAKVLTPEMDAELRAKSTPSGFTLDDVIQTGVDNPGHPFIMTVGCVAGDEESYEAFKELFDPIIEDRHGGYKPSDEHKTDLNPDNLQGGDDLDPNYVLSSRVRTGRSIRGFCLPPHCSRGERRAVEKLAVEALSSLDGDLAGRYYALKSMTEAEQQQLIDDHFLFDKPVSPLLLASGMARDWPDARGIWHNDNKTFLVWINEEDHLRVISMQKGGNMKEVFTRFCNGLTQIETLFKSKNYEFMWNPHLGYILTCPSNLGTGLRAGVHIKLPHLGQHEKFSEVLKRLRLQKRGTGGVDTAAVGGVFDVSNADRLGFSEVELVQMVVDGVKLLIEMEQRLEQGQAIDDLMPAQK

On to `Cc1ccc(S(=O)(=O)NC(=O)NN2CCCCCC2)cc1`, for which the result in assay [1] was inactive.
Consider `CC(C)C(=O)Nc1ccc([N+](=O)[O-])c(C(F)(F)F)c1`, for which the compound was classed as inactive in assay [2].
Regarding `OCCNCCO`, the result in assay [1] was inactive.
A word on the AC50: it is the concentration giving half of the maximal activity seen. With `Cc1nccn1-c1ccc(Sc2cccc(C3(C(N)=O)CCOCC3)c2)cc1`, in [2], the AC50 is 9.43 µM (active).
As to `CCn1nc(C)c2c1C(=O)NCC(c1ccc(O)cc1)=N2`, in assay [3], the compound was classed as inactive.
Take `CCCCCCCC/C=C\CCCCCCCC(=O)OC[C@@H](O)[C@H]1OC[C@H](O)[C@H]1O`: the compound was classed as inactive in [4] and in assay [5]. In addition, in [1], the AC50 was 40.7 µM (active).
On to `OCc1ccccc1`, for which the AC50 in assay [3] was 12.3 µM (active).
Take `CC[C@H](C)C(=O)O[C@H]1C[C@H](O)C=C2C=C[C@H](C)[C@H](CC[C@@H](O)C[C@@H](O)CC(=O)O)[C@H]21`: the compound was classed as inactive in assay [4], in assay [1], in assay [6] and in assay [7]. In addition, the AC50 in [3] was 4.48 µM (active).
As for `Cc1nc(-c2ccccn2)ncc1C(=O)Nn1cc(C)c2cc(F)ccc21`, the compound was called inactive in assay [1] and in assay [7].
As to `COS(C)(=O)=O`, the compound was classed as inactive in assay [8].
For `O=C(O)c1cccc(C(=O)O)c1`, the compound was called inactive in assay [7].
With `CCN(CC)C(=S)SSC(=S)N(CC)CC`, the compound was called inactive in assay [4], in assay [1] and in [9].
As to `OC[C@H]1O[C@@H]2O[C@H]3[C@H](O)[C@@H](O)[C@@H](O[C@H]4[C@H](O)[C@@H](O)[C@@H](O[C@H]5[C@H](O)[C@@H](O)[C@@H](O[C@H]6[C@H](O)[C@@H](O)[C@@H](O[C@H]7[C@H](O)[C@@H](O)[C@@H](O[C@H]1[C@H](O)[C@H]2O)O[C@@H]7CO)O[C@@H]6CO)O[C@@H]5CO)O[C@@H]4CO)O[C@@H]3CO`, in assay [3], the concentration at half-maximal activity (AC50) was 3.51 µM (active).
As for `O=C(O)c1cccc(C[C@@H]2COc3ccc(OCc4nc5cc(F)ccc5s4)cc3[C@@H]2O)c1`, the compound was called inactive in assay [2] and in [10].
In the case of `C=CCc1cc(S(=O)(=O)c2ccc(O)c(CC=C)c2)ccc1O`, the AC50 is 21.2 µM (active) in [1], 1.07 µM (active) in assay [7] and 16.7 µM (active) in assay [9].
For `O=C1CN(N=Cc2ccc([N+](=O)[O-])o2)C(=O)N1`, the compound was classed as inactive in assay [10] and in [7].
Turning to `NC(=O)N(O)[C@@H]1COc2cc(OCc3ccccc3)ccc21`, the concentration at half-maximal activity (AC50) in assay [2] was 19.9 µM (active).
In the case of `CCCC(CCC)C(=O)O`, the compound was classed as inactive in assay [4].
In the case of `O=C(N[C@H](CO)[C@H](O)c1ccc([N+](=O)[O-])cc1)C(Cl)Cl`, in [7], the compound was classed as inactive.
`c1ccc2ncccc2c1`: in assay [2], the AC50 was 6.6 µM (active).
`OCc1c[nH]c2ccccc12`: in assay [7], the AC50 was 25 µM (active).
As to `OCCOCCOCCO`, the compound was classed as inactive in assay [4].
Regarding `Cc1ncc([C@@H](CCCCCCc2ccc3c(n2)NCCC3)CC(=O)O)cn1`, the call in assay [4] and in assay [1] was inactive. Moreover, in assay [3], the AC50 is 29 µM (active).
Regarding `CCCCCCCCN(C)C`, the outcome in assay [2] and in [10] was inactive.
As for `COc1cc(C(C)C)c2c(c1)S(=O)(=O)N(COc1cc(=O)n3cccc(OCCN4CCCCC4)c3n1)C2=O`, the call in [2] and in assay [3] was inactive.
`CCCOc1ccc(S(=O)(=O)N2CCN(CC)CC2)cc1-c1nc2c(CC)n(Cc3ccccn3)nc2c(=O)[nH]1`: the compound was classed as inactive in assay [9].
Turning to `CCCCC(CC)C(=O)OCCOCCOCCOC(=O)C(CC)CCCC` (centres undefined), the outcome in [2] and in assay [4] was inactive. Also, in [10], the AC50 is 5.94 µM (active).
In the case of `CCCCCCCCCCCCCCO`, the result in [1] was inactive. In addition, the AC50 in [10] is 11.7 µM (active).
In the case of `O=S(=O)(O)c1ccc(N=Nc2c(O)ccc3cc(S(=O)(=O)O)ccc23)cc1`, in assay [10], the half-maximal activity concentration (AC50) was 25 µM (active).
For `O=C(NO)C1(NS(=O)(=O)c2ccc(Oc3ccc(F)cc3)cc2)CCOCC1`, the outcome in [4] was inactive.
`c1ccc(C(O[C@@H]2CCCN(CCc3ccc4c(c3)OCO4)C2)c2ccccc2)cc1`: the AC50 in assay [2] was 4.09 µM (active); in assay [8] it was 10.6 µM (active). In addition, in assay [5], the compound was classed as inactive.
As for `O=c1[nH]cnc2c1ncn2[C@H]1CC[C@@H](CO)O1`, the outcome in assay [4] was inactive.
